# Data published in ChEMBL document CHEMBL1201862, “PubChem BioAssay data set” (2004).
# Out of some 150,000 compounds screened, about 6,500 (4.3%) were called active. About 12% were inconclusive and are not listed. The calls are words filed in the database; no cut-off is given here. The entries come from a sample that favours actives as a whole.
# Target: T1, 15-hydroxyprostaglandin dehydrogenase [NAD(+)] (Homo sapiens) (UniProt P15428)
# T1 sequence (whole entry): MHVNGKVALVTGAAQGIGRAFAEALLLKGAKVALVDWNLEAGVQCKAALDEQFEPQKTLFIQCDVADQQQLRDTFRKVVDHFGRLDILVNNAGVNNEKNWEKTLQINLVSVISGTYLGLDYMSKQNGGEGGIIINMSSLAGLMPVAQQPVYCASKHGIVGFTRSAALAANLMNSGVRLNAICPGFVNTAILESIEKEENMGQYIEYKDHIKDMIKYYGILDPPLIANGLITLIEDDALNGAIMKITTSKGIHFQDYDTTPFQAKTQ
row,SMILES,Potency
1,O=C(O)c1cc(/N=N/c2ccc(S(=O)(=O)Nc3ccccn3)cc2)ccc1O,15.8 µM (active)
2,O=C(/C=C\c1ccco1)Nc1nc(-c2ccccc2)cs1,inactive
3,O=C(O)c1cc(/N=N\c2ccc(S(=O)(=O)Nc3ccccn3)cc2)ccc1O,14.1 µM (active)
